In all, about 1,900 compounds went through this assay and about 15 (0.8%) were called active. No stated cut-off is given here; in the data, active means luminescence above about 3900; inactive means the rest. Not all results are given here.
target: D(1A) dopamine receptor (Homo sapiens) (UniProt P21728); experiment: intrinsic activation of D1 CRE reporter – cell-based, HEK293 D1, CRE-luciferase, secondary assay 1, mechanism study for D1 allosteric modulator project, confirmation (AID 646); settings: no dopamine, at 10 µM, active compounds read high
Sequence (P21728 whole entry, looked up): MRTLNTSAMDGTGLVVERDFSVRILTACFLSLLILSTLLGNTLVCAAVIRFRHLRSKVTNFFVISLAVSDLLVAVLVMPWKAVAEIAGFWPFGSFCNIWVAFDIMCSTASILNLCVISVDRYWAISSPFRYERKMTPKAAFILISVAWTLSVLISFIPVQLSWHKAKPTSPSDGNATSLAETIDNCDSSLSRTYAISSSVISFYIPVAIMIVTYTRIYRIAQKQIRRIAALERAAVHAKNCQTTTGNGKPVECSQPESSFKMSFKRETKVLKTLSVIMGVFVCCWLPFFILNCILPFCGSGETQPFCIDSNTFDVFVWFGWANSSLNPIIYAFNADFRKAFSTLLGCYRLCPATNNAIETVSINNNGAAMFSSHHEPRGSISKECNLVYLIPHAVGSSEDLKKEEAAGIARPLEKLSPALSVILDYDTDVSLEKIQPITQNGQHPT

luminescence, inactive:
CN(C)c1nc(N)nc(CSc2nnnn2-c2cccc3ccccc23)n1 792
CCn1nc(C(=O)OCC(=O)N2c3ccccc3CC2C)c2ccccc2c1=O (stereo unspecified) 1520
CCC(=O)NC(=Nc1nc2ccccc2s1)NC(=O)CC 1420
CCOC(=O)c1cc(C)sc1NC(=O)C1CCC1 2190
COc1nc(NCc2ccc(Cl)cc2)nc(OC)n1 1580
COc1ccc(-c2nnco2)cc1OC 1540
CCOc1ccc2c(c1)cc(CN(C(=O)CC)C1CCCCC1)c1nnnn12 1650
CCn1c(=N)c(S(=O)(=O)c2ccc(F)cc2)cc2c(=O)n3ccccc3nc21 1820
Cn1c(=O)c2[nH]c(NCC3CCCO3)nc2n(-c2ccccc2)c1=O (stereo unspecified) 1520
O=C(NCc1ccccn1)c1ccc2nc(-c3ccco3)c(-c3ccco3)nc2c1 2040
CCn1ncc(C2=NOC(C(=O)Nc3ccccc3C(=O)OC)C2)c1C (stereo unspecified) 1280
COc1ccc(S(=O)(=O)N(C)CC(=O)Nc2ccc3c(c2)OCCO3)cc1OC 1540
CCOc1ccc(-c2nnn(CC(=O)N3CCN(c4ccc(OC)cc4)CC3)n2)cc1OCC 1540
CCCS(=O)(=O)N1CCC(C(=O)NCCc2ccc(OC)c(OC)c2)CC1 1810
Cc1ccc(C2CC(c3cccc(C)c3)n3nc(N)nc3N2)cc1 (stereo unspecified) 1850
CCCn1c(=NC(C)=O)c(C(=O)OCC)cc2c(=O)n3ccccc3nc21 1630
COc1ccc(S(=O)(=O)Nc2ccc(S(=O)(=O)N3CCCCC3)cc2)cc1OC 1540
CCOC(=O)/C=c1\s/c(=C\c2ccccc2OC)c(=O)n1CC(=O)N1CCOCC1 1600
FC(F)(F)c1cc(-c2ccco2)nc(N2CCOCC2)n1 1540
Cc1ccc(S(=O)(=O)c2c(N)n(C)c3nc4ccccc4nc23)cc1 1580
CC(=O)c1ccc(Oc2cc(C)nc(-n3nc(C)cc3C)n2)cc1 1560
CCCCc1c(O)nc2n(c1=O)CCS2 1610
CCNc1nc(NCC)nc(N(C)n2cnnc2)n1 1760
CCCSc1nc2c(c(=O)[nH]c(=O)n2C)n1CCc1ccccc1 1480
CCOc1cccc(-n2nnnc2-c2ccc(OC)cc2)c1 1540
COc1ccc(Nc2cc(C)nc(-n3nc(C)cc3C)n2)cc1 1750
